Sampled rows, rich in hits. Any-hit rate of the full collection: about 1.3%.
GALR2 antag: GALR2 (human) receptor antagonism; GALR2-expressing cells, antagonist mode; inhibition, % at 4 µM; O43603; actives 0.39% (n = 140,000);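 also: cells stimulated with galanin 1-16 at roughly its EC80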
cytoskel mod: alters cytoskeleton assembly in HUVEC cells; actives 0.18% (n = 91,000); inhibition, % at 2 µM; AID 836; HUVEC TNFa F-actin phalloidin imaging, high content;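 active = inhibition above the batch mean plus 3 SD and confirmed as a hit by visual image inspection, cut at about 30% in these data, passing the limit was not always enough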
GALR2 agonist: GALR2 (human) receptor agonism; O43603; actives 0.48% (n = 140,000); GALR2-expressing cells, agonist activation read-out; activation, % (test concentration not listed); in the data active = activation above about 5%, passing the limit was not always enough
S1P2 agonist: S1P2 (human) receptor agonism; O95136; AID 729; S1P2-expressing cell line, agonist reporter read-out; activation, % at 4.5 µM; actives 0.46% (n = 97,000); in the data active = activation above about 16%
Target sequence (O95136 whole entry, looked up): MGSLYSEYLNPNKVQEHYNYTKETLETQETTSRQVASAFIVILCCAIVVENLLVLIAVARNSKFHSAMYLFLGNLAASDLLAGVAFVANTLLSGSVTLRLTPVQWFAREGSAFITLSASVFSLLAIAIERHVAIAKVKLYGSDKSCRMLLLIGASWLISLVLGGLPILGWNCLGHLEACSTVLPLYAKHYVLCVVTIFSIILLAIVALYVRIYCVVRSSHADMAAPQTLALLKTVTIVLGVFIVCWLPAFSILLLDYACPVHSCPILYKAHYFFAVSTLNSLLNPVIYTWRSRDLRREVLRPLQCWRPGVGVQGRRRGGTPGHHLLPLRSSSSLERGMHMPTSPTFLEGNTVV
S1P2 antag: antagonists of human S1P2 receptor | O95136 | cell-based S1P2 antagonist assay, inhibition at 5 uM | inhibition, % at 5 µM | actives 0.21% (n = 97,000) | AID 736; in the data active = inhibition above about 45%;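 also: CRE beta-lactamase reporter cells expressing human S1P2 stimulated with S1P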
GALR2 ant conf: confirmation of human galanin receptor 2 (GALR2) antagonists; AID 866; GALR2-expressing cells, antagonist mode, inhibition; actives 60% (n = 480); shares compounds with GALR2 antag; inhibition, % at 4 µM;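 also: cells stimulated with galanin at about its EC80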
BLA inh counter: counter-screen for GALR2 antagonists: beta-lactamase reporter inhibitors | AID 867 | inhibition, % at 4.2 µM | actives 36% (n = 480) | CHO NFAT-BLA reporter, beta-lactamase FRET, thapsigargin-stimulated | shares compounds with GALR2 antag;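 active = inhibition above the mean inhibition across tested compounds plus 3 SD, cut at about 27% in these data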
Of the large screens only hits and unclear results are named; the others gave an inactive call (follow-up assays come after a bar, where shown). Rule as the data show it, unless noted: active = inhibition above about 27%; inactive = the rest.

COc1cc2nc(C)sc2cc1SC	GALR2 antag 27.0 (no result: cytoskel mod, S1P2 agonist, S1P2 antag) | GALR2 ant conf inactive | BLA inh counter inactive
Cc1c(C(=O)Nc2cccc(Cl)c2)c2ccccn2c1CCc1ccncc1	GALR2 antag 32.9 (no result: cytoskel mod, S1P2 agonist, S1P2 antag) | GALR2 ant conf inactive | BLA inh counter inactive
O=C(O)Cc1sc(N/N=C\c2ccccc2)nc1-c1ccccc1	GALR2 antag 29.0 (no result: cytoskel mod, S1P2 agonist, S1P2 antag) | GALR2 ant conf inactive | BLA inh counter inactive
COc1ccc(S(=O)(=O)NCC(c2cccnc2)N2CCN(c3ccccc3OC)CC2)cc1C (stereo unspecified)	none (no result: cytoskel mod)
COc1ccccc1NC(=O)Cc1nn(C)c(=O)c2ccccc12	GALR2 antag 34.5 | GALR2 ant conf 40.1 | BLA inh counter inactive
CC1=C(C)CS(=O)N(c2ccc(S(N)(=O)=O)cc2)C1 (stereo unspecified)	GALR2 antag 29.6 | GALR2 ant conf 27.8 | BLA inh counter inactive
O=C(CCCCl)Oc1ccc2cc(-c3ccc4ccccc4n3)c(=O)oc2c1	none (no result: cytoskel mod, S1P2 agonist, S1P2 antag)
O=C(Nc1nnc(SCc2ccc(Cl)cc2)s1)C1CC(=O)N(Cc2ccccc2)C1 (stereo unspecified)	none (no result: cytoskel mod, S1P2 agonist, S1P2 antag)
O=C1C=CC(=O)N1CCCCCCN1C(=O)C=CC1=O	GALR2 antag 86.2 (no result: cytoskel mod, S1P2 agonist, S1P2 antag) | GALR2 ant conf 78.1 | BLA inh counter 95.3
Cn1nc(C(C)(C)C)cc1C(=O)NCc1ccc(N2CCCC2=O)cc1	GALR2 antag 44.8 (no result: cytoskel mod, S1P2 agonist, S1P2 antag) | GALR2 ant conf 39.3 | BLA inh counter inactive
CCOCCCn1c(SCC(=O)/C(C#N)=C(\C)N)nc2ccccc2c1=O	none (no result: cytoskel mod, S1P2 agonist, S1P2 antag)
Cc1cc(C)n2nc(SCC(=O)c3ccccc3)nc2n1	none
Cc1ccc(CNC(=O)c2ccc(N3CCCC3=O)cc2)cc1	none
COc1cc(/C=C/C(=O)N2CCCc3ccccc32)cc(OC)c1OC	none (no result: cytoskel mod, S1P2 agonist, S1P2 antag)
CC(C)CC(=O)c1c[nH]c(C(=O)NCc2cccs2)c1	none
CC(=O)Nc1ccc([C@H]2[C@H](C)CC[C@H]3C(=O)N4[C@@H](CC[C@@H](C)[C@@H]4c4ccc(NC(C)=O)cc4)C(=O)N32)cc1	none (no result: cytoskel mod, S1P2 agonist, S1P2 antag)
Cc1ccccc1CS(=O)(=O)c1nnc([C@H](Cc2ccccc2)NC(=O)OC(C)(C)C)o1	GALR2 antag 28.0 | GALR2 ant conf 32.9 | BLA inh counter 55.6
Cc1ccc2nc(NC(=O)CSc3nncc(=O)n3N)sc2c1	none (no result: cytoskel mod, S1P2 agonist, S1P2 antag)
CCCSc1nnc(NC(=O)c2sc3nc(-c4cccs4)ccc3c2N)s1	GALR2 antag 37.6, S1P2 antag 55.2 | GALR2 ant conf inactive | BLA inh counter 33.9
Cc1sc2ncnc(NCCc3ccc(S(N)(=O)=O)cc3)c2c1C	GALR2 antag 36.7, S1P2 antag 62.8 | GALR2 ant conf 47.2 | BLA inh counter inactive
O=C(/C=C/c1ccc(Cl)c([N+](=O)[O-])c1)Nc1ccc(NC(=O)c2ccco2)cc1	GALR2 antag 32.7 (no result: cytoskel mod, S1P2 agonist, S1P2 antag) | GALR2 ant conf inactive | BLA inh counter inactive
Clc1ccc(OCCN2CCN(c3ncnc4sccc34)CC2)cc1	GALR2 antag 40.2 (no result: cytoskel mod, S1P2 agonist, S1P2 antag) | GALR2 ant conf 48.8 | BLA inh counter inactive
COC(=O)c1sccc1NC(=O)CN(C)NS(=O)(=O)c1ccc(Cl)cc1	none
CCCCCCn1c2c(c(=N)c3c1CCC3)CCC2	none
O=C(OCn1ncc(Cl)c(Cl)c1=O)c1cccc(C(F)(F)F)c1	GALR2 antag 46.4 | GALR2 ant conf 65.7 | BLA inh counter 42.7
N#CC(C#N)=C1C=CC=CN1/C(=C\c1ccco1)C(=O)c1ccc(-c2ccccc2)cc1	GALR2 antag 28.2 (no result: cytoskel mod, S1P2 agonist, S1P2 antag) | GALR2 ant conf 40.9 | BLA inh counter 33.3
N#CC(C#N)=C1C=CC=CN1/C(=C\c1ccco1)C(=O)c1ccc(Cl)cc1	GALR2 antag 67.6 (no result: cytoskel mod, S1P2 agonist, S1P2 antag) | GALR2 ant conf 60.1 | BLA inh counter 71.0
O=C(CCc1ccccc1)NNC(=S)NC(=O)c1ccccc1	none
CC(NC(=O)OC(C)(C)C)C(=O)Oc1cc2oc(=O)cc(-c3ccccc3)c2cc1Cl (stereo unspecified)	GALR2 antag 31.7 | GALR2 ant conf 29.4 | BLA inh counter 39.7
COc1cc(NC(=O)Cc2nn(C)c(=O)c3ccccc23)cc(OC)c1	none
CC(Cc1cccs1)NC(=O)Nc1ccc(F)cc1 (stereo unspecified)	GALR2 antag 28.4 (no result: cytoskel mod) | GALR2 ant conf inactive | BLA inh counter inactive
CC(=O)N1c2ccccc2C2(O)N=C(C)SC12 (stereo unspecified)	none (no result: cytoskel mod, S1P2 agonist, S1P2 antag)
COc1c(Cl)cc(Cl)cc1/C=C/C(=O)c1ccc(NC(=O)c2cccs2)cc1	none (no result: cytoskel mod, S1P2 agonist, S1P2 antag)
CSc1nc(C)cc(SCC(=O)N/N=C/c2ccccc2)n1	none (no result: cytoskel mod, S1P2 agonist, S1P2 antag)

Source: PubChem BioAssay
